This assay concerns the target Beta-2 adrenergic receptor (Homo sapiens) (UniProt P07550). In words: Adrenergic beta2 receptor (ADRB2) small molecule agonists, cell-based qHTS assay (AID 1963593).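 Also: CHO cells stably overexpressing human ADRB2.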 Particulars: CHO-ADRB2 cells, cAMP HTRF, 30 min; series mostly up to 42.5 µM. In short, it runs like this: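 CHO cells stably over-expressing ADRB2 were plated overnight at 37C, then dosed with compounds plus a stimulation mix containing 100uM IBMX and 25uM Ro-20-1724 for 0.5hr at room temperature. cAMP was measured by HTRF competition, 1hr.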

Our source for the Potency values is PubChem BioAssay (Tox21).

Each structure is given as a SMILES string. Records with an inconclusive call do not appear. Entries that show only a call come without a potency. Calls of active or inactive are those of the source. Calls follow the shape of the full dose curve.

Beta-2 adrenergic receptor (Homo sapiens), sequence (P07550 whole entry, looked up): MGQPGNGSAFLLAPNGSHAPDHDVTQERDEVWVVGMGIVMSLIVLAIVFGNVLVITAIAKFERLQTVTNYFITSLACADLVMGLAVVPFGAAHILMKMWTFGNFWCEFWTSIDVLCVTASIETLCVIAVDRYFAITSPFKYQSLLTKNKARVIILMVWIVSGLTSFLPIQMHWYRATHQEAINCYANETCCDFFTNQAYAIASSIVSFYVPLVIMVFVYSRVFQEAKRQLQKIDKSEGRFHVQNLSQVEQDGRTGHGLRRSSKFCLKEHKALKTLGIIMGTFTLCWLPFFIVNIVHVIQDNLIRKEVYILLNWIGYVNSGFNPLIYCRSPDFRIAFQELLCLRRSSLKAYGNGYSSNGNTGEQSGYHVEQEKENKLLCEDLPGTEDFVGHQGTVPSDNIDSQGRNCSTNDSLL

As to `Cc1ccc2nc(N)[nH]c(=O)c2c1Sc1ccncc1`, the Potency result was “inactive”.

Consider `CCCCCCc1ccc(N)cc1`, for which the Potency entry is “inactive”.

Turning to `CC(C)=CCC1C(=O)N(c2ccccc2)N(c2ccccc2)C1=O`, the Potency entry is “inactive”.

Turning to `Oc1ccccc1Cc1ccccc1O`, the Potency entry was “inactive”.

For `CC1(C)Cc2cccc(N)c2O1`, the Potency result is “inactive”.

`COc1cnc(NS(=O)(=O)c2ccc(N)cc2)nc1`: the Potency entry is “inactive”.

For `CN1CCCCC1CCN1c2ccccc2Sc2ccc(S(C)=O)cc21` (configuration not stated), the Potency entry was “inactive”.

For `O=C(O)Cc1c(Cl)ccc(Cl)c1Cl`, the Potency result is “inactive”.

Consider `CC1(C)[C@H]2CC[C@]1(C)C(=O)C2`, for which the Potency result was “inactive”.

Consider `CCCCCCCCCCCCCCBr`, for which the Potency entry was “inactive”.

As for `CCNS(=O)(=O)c1ccc(C)cc1`, the Potency result was “inactive”.

Turning to `Cc1nc2ccccc2n1Cc1ccc(Cl)cc1`, the Potency result was “inactive”.

On to `CN(C)c1ccc(C(c2ccccc2)c2ccc(N(C)C)cc2)cc1`, for which the Potency result is “inactive”.

With `COc1ccc(S(=O)(=O)N2c3ccc(Cl)cc3[C@@](O)(c3ccccc3Cl)[C@H]2C(=O)N2CCC[C@@H]2C(N)=O)cc1OC`, the Potency entry was “inactive”.

Turning to `NC(=O)NC(=O)Cc1ccccc1`, the Potency result is “inactive”.

As for `CCCC(=O)OC(=O)CCC`, the Potency entry was “inactive”.

`C/C=C/C(=O)CC`: the Potency entry was “inactive”.

As to `OCCCCC(O)CO` (configuration not stated), the Potency result is “inactive”.

`CC(=O)CC(c1ccc([N+](=O)[O-])cc1)c1c(O)c2ccccc2oc1=O` (configuration not stated): the Potency entry is “inactive”.

For the molecule `COc1ccc2[nH]c(S(=O)Cc3ncc(C)c(OC)c3C)nc2n1` (configuration not stated), the Potency result is “inactive”.

Regarding `c1cnc2c(n1)CCCC2`, the Potency result was “inactive”.

`COc1ccc2c(c1)C(=O)N(CCc1ccc(S(=O)(=O)NC(=O)NC3CCCCC3)cc1)C(=O)C2(C)C`: the Potency entry was “inactive”.

As to `CCOC(=O)COc1cc(-n2ncc(C(F)(F)F)c(C)c2=O)c(F)cc1Cl`, the Potency result was “inactive”.

On to `CCCCC(CC)COC(=O)CC#N` (configuration not stated), for which the Potency result was “inactive”.

Turning to `CCOC(=O)C1CC(=O)C(=C(O)C2CC2)C(=O)C1` (configuration not stated), the Potency result was “inactive”.

Turning to `COCCc1ccccn1`, the Potency entry was “inactive”.

Consider `CCCn1cnc2c1c(=O)n(CCCCC(C)=O)c(=O)n2C`, for which the Potency entry was “inactive”.

Regarding `CCCCCOc1ccc(C2SC(=O)NC2=O)cc1OCC` (configuration not stated), the Potency entry is “inactive”.

As to `CCOC(=O)Cc1cccc2ccccc12`, the Potency result is “inactive”.

As to `COc1ccc(CN2CCN(C(c3ccc(F)cc3)c3ccc(F)cc3)CC2)c(OC)c1OC`, the Potency entry is “inactive”.

Turning to `CC(C)=CCC1=C(O)c2ccccc2C(=O)C1=O`, the Potency result was “inactive”.

Consider `CCCCOc1cc(C(=O)NCCN(CC)CC)c2ccccc2n1`, for which the Potency entry was “inactive”.

Regarding `O=C(O)c1cc(C(=O)O)c(C(=O)O)cc1C(=O)O`, the Potency entry was “inactive”.

On to `COc1c(C)c2c(c(O)c1C/C=C(\C)CCC(=O)OCCN1CCOCC1)C(=O)OC2`, for which the Potency result was “inactive”.

On to `CC(=O)NCCCCCC(=O)O`, for which the Potency result was “inactive”.

Turning to `CC(=O)CC(=O)OC(C)(C)C`, the Potency result was “inactive”.

Turning to `Cc1c(C)n(CCN(C)C)c2ccc(C(=O)OCCN(C)C)cc12`, the Potency entry was “inactive”.

On to `Cc1cc(Br)ccc1NC(=O)CCl`, for which the Potency result was “inactive”.

Consider `NC(=O)C1(N2CCCCC2)CCN(CCCC(=O)c2ccc(F)cc2)CC1`, for which the Potency result was “inactive”.

As to `O=C(CCOCCOCCOCCOCCC(=O)Nc1c(I)cc(I)c(C(=O)O)c1I)Nc1c(I)cc(I)c(C(=O)O)c1I`, the Potency result is “inactive”.

Take `CC/C=C\CCOC(=O)c1ccccc1O`: the Potency entry is “inactive”.

In the case of `CN1CCCN=C1COC(=O)C(O)(c1ccccc1)C1CCCCC1` (configuration not stated), the Potency result was “inactive”.
